Reference: PubChem BioAssay (NCATS)
Values without a mark were called inactive. Inconclusive results are not listed. Where a call stands in place of a potency, no number is given. The source made the active and inactive calls. Unless noted, calls follow the shape of the dose curve; as a rule, active = well fitted cell-killing curve with a large enough effect; inconclusive = small, poorly fitted or top-dose-only effect; inactive = flat fitted curve, though single readings scatter.

Columns and labels:
[1] = Cell Viability - LYMP2-002 (AID 977);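 also: series mostly up to about 92 µM; compound exposure lasted 24 h at 37 °C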
Method in brief: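 Human lymphoblastoid cells, 2500/well, complete medium; 5 h 37 C settle; compound 24 h 37 C; CellTiter-Glo, 30 min RT; luminescence. Decrease in ATP = cytotoxicity; AC50 via Hill equation.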

[2] = Cell Viability - LYMP2-006 (AID 978); also: series mostly up to about 92 µM; nearly all actives have a fitted effect of over 60% in size
Method in brief: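 Human lymphoblastoid cells, 2500 per well, were preincubated 5 hr at 37 C, then exposed to compounds for 24 hr at 37 C in complete medium. Viability was read as intracellular ATP by CellTiter-Glo luminescence; AC50 from Hill-equation fits of qHTS concentration-response data.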

[3] = Cell Viability - LYMP2-008 (AID 980); also: nearly all actives have a fitted effect of over 60% in size
Method in brief: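 Cells seeded at 2500/well and rested 5 hr at 37 C; compounds added over a concentration range and incubated 24 hr at 37 C; CellTiter-Glo added, 30 min at room temperature; luminescence read and AC50 fitted with Hill model.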

[4] = Cell Viability - LYMP2-010 (AID 981); also: nearly all actives have a fitted effect of over 55% in size
Method in brief: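 Steps: seed 2500 LYMP2-010 cells per well; incubate 5 hr at 37 C; add compound; incubate 24 hr at 37 C; add CellTiter-Glo, wait 30 min at room temperature; read luminescence. Concentration-response fitted to Hill equation for AC50.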

[5] = Cell Viability - LYMP2-012 (AID 982);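 also: cellular ATP by luciferase luminescence where a drop means cytotoxicity; cells exposed to compound for one day before reading; nearly all actives have a fitted effect of over 55% in size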
[6] = Cell Viability - LYMP2-014 (AID 983); also: series mostly up to about 92 µM; nearly all actives have a fitted effect of over 50% in size
Method in brief: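 Cells are plated at 2500/well and left 5 hr at 37 C. Compounds are added across a concentration range and incubated 24 hr at 37 C in complete medium. CellTiter-Glo is added, and luminescence is read after 30 min at room temperature.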

[7] = Cell Viability - LYMP2-016 (AID 984); also: nearly all actives have a fitted effect of over 55% in size
Method in brief: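 Human lymphoblastoid cells (LYMP2-016), 2500/well in complete medium, preincubated 5 hr at 37 C, then compound-treated 24 hr at 37 C. Intracellular ATP read by CellTiter-Glo luminescence after 30 min at room temperature; AC50 from Hill-equation concentration-response fits.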

[8] = Cell Viability - LYMP2-018 (AID 985);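 also: compound exposure lasted 24 hr at 37 °C; nearly all actives have a fitted effect of over 50% in size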
Method in brief: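 Seed 2500 lymphoblastoid cells per well, incubate 5 hr at 37 C, add compound and incubate 24 hr at 37 C, add CellTiter-Glo, wait 30 min at room temperature, then read luminescence.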

[9] = Cell Viability - LYMP2-020 (AID 986); also: series mostly up to about 92 µM; nearly all actives have a fitted effect of over 55% in size
Method in brief: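 Seed 2500 cells per well and incubate 5 hr at 37 C. Add compounds at a concentration series and incubate 24 hr at 37 C. Add CellTiter-Glo, wait 30 min at RT, read luminescence, and fit a Hill curve for AC50.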

[10] = Cell Viability - LYMP2-022 (AID 987); also: nearly all actives have a fitted effect of over 55% in size
Method in brief: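 Cells were seeded at 2500 per well, rested 5 hr at 37 C, and treated with titrated compounds for 24 hr at 37 C. Cellular ATP was then quantified by luciferase luminescence, and AC50 values were derived from Hill-modelled concentration-response curves.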

[11] = Cell Viability - LYMP2-024 (AID 988); also: nearly all actives have a fitted effect of over 60% in size
Method in brief: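 qHTS cytotoxicity, human lymphoblastoid line, complete medium; 24 h cpd treatment, 37 C; CellTiter-Glo ATP luminescence readout; tetraoctylammonium bromide positive control; AC50 via Hill fit.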

[12] = Cell Viability - LYMP2-026 (AID 989); also: nearly all actives have a fitted effect of over 50% in size
Method in brief: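 Cells are seeded at 2500 per well and held 5 hr at 37 C. Compounds are added in concentration series for 24 hr, then CellTiter-Glo reagent is applied and luminescence read.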

[13] = Cell Viability - LYMP1-002 - Assay at 24 hr (AID 993)
Method in brief: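 Acute toxicity is measured as concentration-dependent loss of cellular ATP in a human lymphoblastoid line (Coriell LYMP1-002) after 24 h treatment in complete medium. ATP is quantified by luciferase luminescence and AC50 derived by Hill modelling.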

[14] = Cell Viability - LYMP1-002 - Assay at 40 hr (AID 994); also: nearly all actives have a fitted effect of over 60% in size
Method in brief: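 Cells are plated at 2500 per well and rested 5 hr at 37 C. Compounds are added and incubated 40 hr at 37 C. CellTiter-Glo reagent is added for 30 min at room temperature before luminescence is read.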

[15] = qHTS Assay for Identification of Small Molecule Inducers of Hypoxia Response (AID 2120; active = well fitted curve in the direction sought with a large enough effect in the signal ratio, with a control signal flat, not every such curve was filed as active; the % refers to the signal ratio)
Method in brief: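 Cell-based qHTS for reporter induction: hypoxia response element controlled beta-lactamase in ME-180 cells. Compounds incubated 17 h at 37 degrees C; activity from blue/green (460/530 nm) ratio, inducers ranked by AC50.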

[16] = target: Estrogen receptor (Homo sapiens) (UniProt P03372); assay: qHTS assay for small molecule antagonists of estrogen receptor alpha signaling (AID 588513; active = well fitted curve in the direction sought with a large enough effect in the signal ratio, with a control signal flat, not every such curve was filed as active; the % refers to the signal ratio)
Method in brief: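 ER-alpha-UAS-bla GripTite HEK 293 cells in medium with 2% charcoal/dextran-treated FBS were preincubated 4 h at 37 C, dosed with compound (1:2 titration), stimulated with 0.5nM 17-beta-estradiol for 18 h, then read by CCF4 beta-lactamase fluorescence.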

[17] = target: Estrogen receptor (Homo sapiens) (UniProt P03372); assay: qHTS assay for small molecule agonists of estrogen receptor alpha signaling (AID 588514; calls by dose curve; also: nearly all actives have a fitted effect of over 70% in size; also: potency is read from the fitted curve at half-maximal effect)
Method in brief: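 Efficacy is expressed against 20 nM 17-beta-estradiol (100%) and DMSO basal (0%); EC50 from Hill equation. Assay: beta-lactamase reporter in ER-alpha-UAS-bla HEK 293 cells, 18 h compound incubation, CCF4 detection.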

[18] = Cell Viability - LYMP2-007 (AID 979)
Method in brief: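 Cells are seeded at 2500 per well and rested 5 hr. Compounds are then added over a concentration series for 24 hr at 37 C. CellTiter-Glo is added for 30 min at room temperature before luminescence reading.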

Chain of Estrogen receptor (Homo sapiens) (P03372 whole entry, looked up): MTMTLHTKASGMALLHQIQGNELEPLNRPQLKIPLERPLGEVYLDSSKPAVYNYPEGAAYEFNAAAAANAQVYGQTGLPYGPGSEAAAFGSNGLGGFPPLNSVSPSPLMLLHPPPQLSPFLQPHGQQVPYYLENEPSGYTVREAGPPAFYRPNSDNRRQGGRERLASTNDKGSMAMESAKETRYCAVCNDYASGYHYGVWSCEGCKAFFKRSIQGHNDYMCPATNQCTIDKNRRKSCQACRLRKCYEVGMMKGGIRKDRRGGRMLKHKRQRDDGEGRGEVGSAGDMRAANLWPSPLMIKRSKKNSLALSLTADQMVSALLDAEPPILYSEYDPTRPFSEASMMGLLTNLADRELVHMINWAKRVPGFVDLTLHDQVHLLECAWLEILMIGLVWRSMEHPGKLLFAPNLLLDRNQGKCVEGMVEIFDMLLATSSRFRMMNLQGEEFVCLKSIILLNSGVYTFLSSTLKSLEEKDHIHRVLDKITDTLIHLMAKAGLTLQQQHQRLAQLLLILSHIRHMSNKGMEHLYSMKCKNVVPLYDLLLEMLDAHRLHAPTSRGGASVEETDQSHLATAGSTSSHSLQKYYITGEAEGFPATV

SMILES | Potency [1] | Potency [2] | Potency [3] | Potency [4] | Potency [5] | Potency [6] | Potency [7] | Potency [8] | Potency [9] | Potency [10] | Potency [11] | outcome [12] | Potency [13] | Potency [14] | outcome [15] | outcome [16] | Potency [17] | Potency [18]
CO[Si](CCCNCCC[Si](OC)(OC)OC)(OC)OC | inactive | inactive | inactive | inactive | inactive | inactive | inactive | inactive | inactive | inactive | inactive | inactive | inactive | inactive | inactive | inactive | inactive | 
CCOc1ccccc1N | inactive | inactive |  |  | inactive | inactive | inactive | inactive | inactive | inactive | inactive | inactive | inactive | inactive | inactive | inactive | inactive | inactive
O=C(Cl)c1c(Cl)cccc1Cl | inactive | inactive | inactive | inactive | inactive | inactive | inactive | inactive | inactive | inactive | inactive | inactive | inactive | inactive | inactive | inactive | inactive | 
NC(=O)CCCCC(N)=O | inactive | inactive |  |  | inactive | inactive | inactive | inactive | inactive | inactive | inactive | inactive | inactive | inactive | inactive | inactive | inactive | inactive
CCCCCCCCC | inactive | inactive | inactive | inactive | inactive | inactive | inactive | inactive | inactive | inactive | inactive | inactive | inactive | inactive | inactive | inactive | inactive | 
CC(=O)Nc1ccccc1C |  | inactive | inactive | inactive | inactive | inactive | inactive | inactive | inactive | inactive | inactive | inactive | inactive | inactive | inactive | inactive | inactive | inactive
CCCCC(C=O)CC (stereo not given) | inactive | inactive | inactive | inactive | inactive | inactive | inactive | inactive | inactive | inactive | inactive | inactive | inactive | inactive | inactive | inactive | inactive | 
Nc1cc(Cl)c(N)c(Cl)c1 |  | inactive | inactive | inactive | inactive | inactive |  | inactive | inactive | inactive | inactive | inactive | inactive |  | inactive | inactive | inactive | 
O=C(O)c1ccc(Cl)cc1Cl |  | inactive | inactive | inactive | inactive | inactive | inactive | inactive | inactive | inactive | inactive | inactive |  | inactive | inactive | inactive | inactive | 
Nc1nc2ccccc2[nH]1 | inactive | inactive | inactive | inactive | inactive | inactive | inactive | inactive | inactive | inactive | inactive | inactive | inactive | inactive | inactive | inactive | inactive | 
C=CCOC(=O)CCCCCCCC |  | inactive |  |  | inactive | inactive | inactive | inactive | inactive | inactive | inactive | inactive | inactive | inactive | inactive | inactive | inactive | inactive
O=[N+]([O-])c1ccc(CCO)cc1 |  |  |  |  |  |  |  |  |  |  |  |  | inactive | inactive | inactive | inactive | inactive | inactive
Cc1ccc2ncccc2c1 |  | inactive | inactive | inactive | inactive | inactive | inactive | inactive | inactive | inactive | inactive | inactive | inactive | inactive | inactive | inactive | inactive | inactive
CCCCN(CCO)CCCC |  | inactive |  | inactive | inactive | inactive | inactive |  | inactive | inactive | inactive | inactive |  | inactive | inactive | inactive | inactive | inactive
CC(C)=CCl |  | inactive | inactive | inactive | inactive | inactive | inactive | inactive | inactive | inactive | inactive | inactive | inactive | inactive | inactive | inactive | inactive | inactive
CC(C)=C1CCC(C)CC1=O (stereo not given) | inactive | inactive | inactive | inactive | inactive | inactive | inactive | inactive | inactive | inactive | inactive | inactive |  | inactive | inactive | inactive | inactive | 
O=C(O)c1ccc(Cl)c(Cl)c1 |  | inactive | inactive | inactive | inactive | inactive | inactive | inactive | inactive | inactive | inactive | inactive | inactive |  | inactive | inactive | inactive | inactive
C=CCCCCCC | inactive | inactive | inactive | inactive | inactive | inactive |  | inactive | inactive | inactive | inactive | inactive | inactive | inactive | inactive | inactive | 12.6 µM (active) | 
CC(CCl)OC(C)CCl (stereo not given) |  | inactive | inactive | inactive | inactive | inactive | inactive | inactive | inactive | inactive | inactive | inactive |  | inactive | inactive | inactive | inactive | 
